Test results from PubChem BioAssay (Tox21).
“And” between values parts separate entries of the source, which are not always exact repeats. Equal entries are not always repeated. Inconclusive results are not listed. A call without a number means that no potency is given here. Some compounds were tested as several samples or in several runs, with calls that do not always agree. The source made the active and inactive calls. Calls come from the whole dose curve; as a rule, active = well fitted activation curve with a large enough effect in the repeat runs; inconclusive = weak or mixed curves; inactive = flat fitted curve, though single readings scatter.

Assay: A CellTox Green Cytotoxicity Assay to monitor cytotoxicity in HepG2 cells - 40 hour (AID 1224879); note: nearly all actives have a fitted effect of over 40% in size
Details: CellTox Green fluorescence; series mostly up to 76.8 µM
Source text: National Center for Advancing Translational Sciences [NCATS]
NIH Chemical Genomics Center [NCGC]
U.S. Environmental Protection Agency [EPA]
National Institutes of Environmental Health Sciences [NIEHS]
National Toxicology Program [NTP]
Cell-based models are critical for drug discovery. Determining the natural cytotoxic effects resulting from test compounds is an essential research activity. A CellTox Green Cytotoxicity Assay to monitor cytotoxicity in real time of continues cell culture during 40 hours of the compound treatment was used to screen Tox21 10K library compounds in HepG2 cells. CellTox Green Cytotoxicity Assay is a nonlytic, homogeneous, biofluorescent method to measure cytotoxicity in cell culture after experimental manipulation. The assay system uses a proprietary asymmetric cyanine dye that is excluded from viable cells but preferentially stains the dead cell's DNA. […] Viable cells produce no appreciable increases in fluorescence. Therefore, the fluorescence signal produced by the binding interaction with dead cell DNA is proportional to cytotoxicity.
The mixture of HepG2 cell suspension and reagents were dispensed at 600cells/6 ul/well in 1536-well tissue culture treated black solid bottom plates using a Multidrop dispenser. After the assay plates were incubated at a 37 C/5% CO2 incubator for 5 hours, 23 nL of compounds dissolved in DMSO, positive and negative controls was transferred to the assay plate by a pintool work station. The plates were incubated at 37 C for 40 hours. The fluorescence intensity were measured at 0h, 8h, 16h, 24h, 32h and 40h time points using ViewLux plate reader during compound treatment.
Potency is the fitted concentration of half-maximal effect.

SMILES	Potency
Oc1c(Br)cc(Br)cc1Br	inactive
CNC(=O)O/N=C/C(C)(C)S(C)(=O)=O	inactive
C=CC#N	inactive
O=[N+]([O-])c1ccc(Cl)c(Cl)c1	inactive
CCOP(=S)(OCC)Oc1cc(C)nc(C(C)C)n1	inactive and 24.5 µM (active)
N#Cc1cccc(C#N)c1	inactive
O=C(O)c1cc(Oc2ccc(C(F)(F)F)cc2Cl)ccc1[N+](=O)[O-]	inactive
OC[C@@H](O)[C@H]1O[C@@H]2O[C@H](C(Cl)(Cl)Cl)O[C@@H]2[C@H]1O	inactive
COS(=O)(=O)OC	inactive
Sc1ccccc1	inactive and 43.6 µM (active)
Nc1cccc(Cl)c1	inactive
O=[N+]([O-])c1cc([As](=O)(O)O)ccc1O	inactive
Cc1cccc(C)c1N	inactive
Cl[C@H]1OCCO[C@@H]1Cl	inactive
CC[N+](=O)[O-]	inactive
COP(=S)(OC)Oc1ccc(SC)c(C)c1	inactive
O=S(=O)(O)OOS(=O)(=O)O	inactive
Oc1ccc(Cl)cc1	inactive
Cc1cccc(N)c1C	inactive
COc1nc(NC(C)C)nc(NC(C)C)n1	inactive

SMILES	Potency
O=C(O)COc1ccccc1	inactive
Cl/C=C/Cl	inactive
Cc1cc(O)ccc1Cl	inactive
CNCC(O)c1ccc(O)cc1 (stereo not given)	inactive
CN(C)CCC#N	inactive
Cc1ccc(O)c(C)c1	inactive
Cc1ccc(N)cc1	inactive
Nc1ccc(N)cc1	inactive
Nc1ncc([N+](=O)[O-])s1	inactive
O=C(O)CCCc1ccc(N(CCCl)CCCl)cc1	inactive
N#Cc1ccccn1	inactive
CSc1nnc(C(C)(C)C)c(=O)n1N	inactive
CC(=O)/C=C/c1ccccc1	inactive
ClC(Cl)c1ccccc1	inactive
CNC(=O)O/N=C(\SC)C(=O)N(C)C	inactive
CCCCCCCCCCCCCCCCCC(=O)O	inactive
COc1cc(-c2ccc(N)c(OC)c2)ccc1N	inactive
CCOC(=O)CC(SP(=O)(OC)OC)C(=O)OCC (stereo not given)	inactive
OCC(O)CCl (stereo not given)	inactive
CC(C)(C)C(=O)CCl	inactive
